# MT1-MMP txn act – MT1-MMP promoter transcription activation; actives 0.16% (n = 86,000); activation factor at 10 µM; HT1080 MT1-MMP promoter luciferase reporter, luminescence, overnight; active compounds read high; AID 750;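 active = activation factor of at least 2 for MT1-MMP transcription at 10 µM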
# MMP-13 inhibitor – inhibitors of human MMP13. MMP-13 fTHP FRET cleavage, Mca fluorescence. inhibition, % at 4 µM. actives 0.07% (n = 65,000);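 active = inhibition above the mean of compound-free control plate wells plus 3 SD, cut at about 14% in these data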;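 also: 0% = DMSO wells and 100% = wells with reference MMP-13 inhibitor after basal subtraction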
# ERa SRC1 pot – ER-alpha (human) coactivator binding potentiation. coactivator binding (% of control), % at 25.6 µM. TR-FRET ERalpha-LBD/SRC-Cy5 coactivator binding, 2 h; 100 = basal binding, no effect. AID 639. P03372. actives 1.3% (n = 86,000); in the data active = activity above about 200%;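 also: binding measured in presence of low estradiol as agonist stimulus; 0% = peptide alone without receptor and 100% = receptor with peptide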
# ERa SRC1 inh – ER-alpha (human) coactivator binding inhibition; actives 1.7% (n = 86,000); inhibition, % at 25.6 µM; TR-FRET ER-alpha LBD / SRC-1 peptide, estradiol-bound; in the data active = inhibition above about 50%;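 also: 0% = receptor plus peptide control and 100% = peptide only without receptor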
# ERb coact inh – ER-beta (human) coactivator binding inhibition; TR-FRET ER-beta LBD / SRC1-Cy5 peptide binding; receptor agonist-loaded with 1 µM estradiol; inhibition, % at 25.6 µM; actives 1.3% (n = 86,000); AID 633;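 active = compounds whose percent inhibition of the receptor-coactivator binding signal exceeds about 50% in the single-dose screen, limit read from the data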;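 also: 0% = receptor plus peptide wells without compound and 100% = peptide-only wells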
# Smad3 FoxH1 inh – inhibitors of human Smad3 transcription factor binding; AID 630; TR-FRET Smad3/Dy647-FoxH1 peptide binding, europium anti-His; actives 0.29% (n = 88,000); inhibition, % at 25 µM;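 active = compounds that reduce the energy-transfer binding signal between the protein and its labelled peptide by more than half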;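 also: 0% = Smad3 plus labelled peptide maximal FRET and 100% = peptide-only background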
# Target sequence (P84022 whole entry, looked up): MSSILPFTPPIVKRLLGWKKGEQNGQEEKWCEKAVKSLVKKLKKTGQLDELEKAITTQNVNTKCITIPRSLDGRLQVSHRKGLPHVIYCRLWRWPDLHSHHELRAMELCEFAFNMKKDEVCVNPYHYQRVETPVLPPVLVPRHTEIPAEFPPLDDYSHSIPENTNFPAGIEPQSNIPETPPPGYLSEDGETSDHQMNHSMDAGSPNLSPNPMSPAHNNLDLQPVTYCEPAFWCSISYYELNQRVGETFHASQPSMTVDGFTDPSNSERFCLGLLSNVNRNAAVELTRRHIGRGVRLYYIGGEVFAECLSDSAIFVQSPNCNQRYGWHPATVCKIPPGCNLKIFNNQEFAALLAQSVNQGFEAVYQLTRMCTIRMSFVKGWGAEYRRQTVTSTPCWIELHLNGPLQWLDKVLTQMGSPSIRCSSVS
# Starred values were filed as active, the others as inactive; i = inactive; / = not tested or not shown; ! = not active in a repeat; [ ] = another dose, or the depositor's remark. The list is not random: actives were taken first. Their share in the collection is about 3.5%.
SMILES,MT1-MMP txn act,MMP-13 inhibitor,ERa SRC1 pot,ERa SRC1 inh,ERb coact inh,Smad3 FoxH1 inh
CS(=O)(=O)Nc1ccc(C(=O)NCCc2ccccc2)cc1,0.9,5,91,1,-18,5
COc1ccc(-c2cc(-c3ccc(OC)c(OC)c3)n[nH]2)c(O)c1,2*,/,88,9,-8,3
C=CCn1c(SCc2csc(C)n2)nc2sc3c(c2c1=O)CCCCC3,1,1,96,-2,6,4
COc1cccc(OC)c1C(=O)N1CCN(c2ccccn2)CC1,1.1,-8,117,-30,52*[fluorescence artefact?],8
CCn1c(C)nc2cc(C(=O)NNS(=O)(=O)c3c(C)c(C)cc(C)c3C)ccc21,1.2,/,80,-1,-2,19
COc1ccc(-c2cc(C(=O)OCC(=O)N3CCCC3)c3ccccc3n2)cc1,1.2,-53,102,-9,-6,0
CCOc1ccc(Cl)cc1S(=O)(=O)NCc1cccnc1,1.2,/,105,6,4,-5
CC1CCN(c2nc(-c3ccccc3O)nc3ccccc23)CC1,1.1,/,471*[fluorescence artefact?],39,46,4
Cc1ccc(S(=O)(=O)N(C)c2ccc(OCC(=O)OCc3c(C)noc3C)cc2)cc1,1.1,0,106,-9,-9,2
C=CCn1c(SCC(=O)c2cccs2)nc2sc(C)c(C)c2c1=O,1.2,/,163,62*[fluorescence artefact?],24,-1
CCOC(=O)c1ccc(NC(=O)CSc2nnc(CNc3ccc(OC)cc3)n2C)cc1,1.3,6,93,52*,35,13
CC1N(C)c2cccc3cccc(c23)N1C,1.2,/,51,51*[fluorescence artefact?],83*[fluorescence artefact?],-4
CCOC(=O)c1c(OCC)[nH]c2c1cc(O)c1ccccc12,1.1,3,68,97*[fluorescence artefact?],99*[fluorescence artefact?],3
COc1cc(C(=O)OCC(=O)Nc2c(F)c(F)c(F)c(F)c2F)cc(OC)c1OC,1.3,-4,95,58*,37,-3
N#Cc1cc2c(nc1SCc1ccccc1)CCC2,1,/,283*[fluorescence artefact?],55*[fluorescence artefact?],59*[fluorescence artefact?],52*[fluorescence artefact?]
CC(=O)Nc1nc2c(c3c1c(=O)oc1ccccc13)CC(C)CC2 (centres undefined),0.9,-24,227*[fluorescence artefact?],12,8,38
COc1ccc(-c2nnc3c4ccccc4c(C)nn23)cc1,2*,/,96,0,12,4
COc1ccccc1NC(=O)Cn1nnc(-c2ccccc2NC(=O)c2ccco2)n1,1.1,-1,84,-38,16,2
CCOCc1nnc(NC(=O)c2ccc(OC)cc2)s1,1.4,/,95,-21,-18,6
C=CCn1c(NC(=O)c2ccccc2)c(C#N)c2nc3ccccc3nc21,1,-78,36,74*[fluorescence artefact?],42,67*
C=CCn1c(SCC(=O)Nc2ccc(C(=O)OCC)cc2)nnc1-c1cccs1,1.1,-2,755*[fluorescence artefact?],-45,10,i
COC(=O)C1=C(C)NC(C)=C(C(=O)OC)C1c1ccc2ccccc2n1,1.3,/,92,-13,-3,-18
CCC(=O)Nc1nnc(SCC(=O)N2c3ccccc3CC2C)s1 (centres undefined),1.2,/,122,-5,-5,13
COC(=O)Cc1csc(N)n1,0.9,0,109,-4,63*![fluorescence artefact?],-15
COc1ccc(CCNC(=O)c2ccc3nc(-c4ccco4)c(-c4ccco4)nc3c2)cc1OC,1.1,6,36,90*[fluorescence artefact?],94*[fluorescence artefact?],-1
SMILES,MT1-MMP txn act,MMP-13 inhibitor,ERa SRC1 pot,ERa SRC1 inh,ERb coact inh,Smad3 FoxH1 inh
Cc1nc2ccc(-c3nc4cc(N)ccc4o3)cc2[nH]1,/,/,72,11,15,13
COCN(C#N)c1nc(OC)nc(OC)n1,1,0,110,10,55*[fluorescence artefact?],-12
Cn1nc(SCC(=O)O)sc1=S,1,3,50,70*[fluorescence artefact?],7,10
COC(=O)CC1Oc2cc3oc4c(c3cc2O1)C(=O)CC(C)(C)C4 (centres undefined),1,/,/,/,/,/
CCOc1ccc(OCC)c(NC(=O)c2[nH]c(C)c(C(C)=O)c2C)c1,1.1,-4,249*[fluorescence artefact?],54*[fluorescence artefact?],38,-6
COCCCNC(=O)Cn1nnc(-c2ccc(NC(=O)c3ccc(F)cc3)cc2)n1,1.1,0,258*[fluorescence artefact?],48,46,1
CCCN1C2CCCC1CC(NC(=O)Nc1ccc(C(C)C)cc1)C2 (centres undefined),1.2,/,97,-10,-8,2
O=C(O)C1C2CCC(O2)C1C(=O)Nc1cccc(F)c1 (centres undefined),1.3,-1,/,/,/,/
Cc1ccc(C2Nc3ccc4ccccc4c3C3=C2C(=O)CC(C)(C)C3)o1 (centres undefined),1.2,/,112,2,1,12
O=C(COC(=O)CCNS(=O)(=O)c1ccc(Cl)cc1)NCc1ccco1,1.2,0,102,-19,-23,0
Cc1ccc(N2C(=O)CS/C2=C(\C(Cl)=C(Cl)Cl)[N+](=O)[O-])cc1,1,/,110,22,33,52*
O=C(Cc1cn2ccsc2n1)OCc1nc2ccccc2s1,1.2,-3,37,64*,64*[fluorescence artefact?],12
CCOC(=O)C(C)Oc1cccc2c(=O)n(CC(=O)Nc3cccc(OC)c3)ccc12 (centres undefined),/,/,113,-5,2,1
O=C(c1ccc(S(=O)(=O)N2CCOCC2)cc1)N1CCCc2ccccc21,1.2,/,117,-1,-8,-12
Nc1ccc2c(c1)C(=O)C(=O)c1ccccc1-2,0,/,71,-15,8,73*[fluorescence artefact?]
Cn1nc(CC(=O)NC2CCCCCCCCCCC2)c2ccccc2c1=O,1,/,50,91*[fluorescence artefact?],55*[fluorescence artefact?],-14
CCOC(=O)CC(=O)CSc1nc2ccc(C)cc2cc1C#N,1.5,-1,113,6,5,8
CN1CCc2ccccc2[C@H]1Cc1ccccc1NC(=O)c1sc2ccccc2c1Cl,/,/,/,/,/,32
CN(C)c1ccc(N=Cc2ccco2)cc1,1.3,5,66,29,70*,21
O=C(c1cc2c(s1)CCCCC2)N1CCN(c2ncccn2)CC1,/,1,112,11,11,1
CCOC(=O)c1cnc(-n2cc(C)cn2)nc1NCc1ccc2c(c1)OCO2,1.1,2,100,65*[fluorescence artefact?],32,2
CCCCN(C)CCNC(=O)c1ccc2c(c1)NC(=O)C(N1CCCCC1)S2 (centres undefined),1,-2,77,-2,-3,3
Cc1cccc(NC(=O)C2CCCN(S(=O)(=O)c3cccc4nsnc34)C2)c1 (centres undefined),1.1,/,230*[fluorescence artefact?],23,51*[fluorescence artefact?],-6
N=C1C(c2nc(-c3ccc(Cl)cc3)cs2)=C(O)CN1CCCN1CCOCC1,1.1,4,143,48,29,7
O=C(NCCn1ccc2ccccc21)c1ccc(S(=O)(=O)N2CCCCC2)cc1,1.1,3,110,-8,35,59*

# Screening results from PubChem.
